Experimental data reported in PubChem BioAssay (EPA / NIEHS).
Records with an inconclusive call do not appear. The source made the active and inactive calls. The calls were made as follows: active = hit-call score of the fitted dose curve at least 0.9, where 1 is the maximum; inconclusive = response in the unintended direction; inactive = score below 0.9.

Columns and labels:
[1] = molecular target: sheep Cyclooxygenase-2 (Cox2), PTGS2 (gene 443460) (UniProt P79208); assay: NVS_ENZ_oCOX2: NovaScreen (NVS) Enzymatic Assay for sheep Cyclooxygenase-2 (Cox2) (AID 2283231)
Outline: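 Ovine placental enzyme, cell-free; chemical added, 0.66 h, absorbance (colorimetric). Screen 25 uM in duplicate; ≥threshold hits titrated, top 50 uM. Inhibition = signal loss vs DMSO.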

[2] = test system: guinea pig Leukotriene B4 Receptor (LTB4), gene 100379538; assay: NVS_GPCR_gLTB4: NovaScreen (NVS) G Protein-Coupled Receptor Assay for guinea pig Leukotriene B4 Receptor (LTB4) (AID 2283247)
Outline: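 Membranes from guinea pig spleen incubated 2 h with radioligand and compound; bound counts measured by filtration and scintillation. Screened first at 25 uM in duplicate, then actives titrated to a 50 uM top concentration relative to DMSO.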

[3] = molecular target: human Adenosine A1 Receptor (AdoRA1), ADORA1 (gene 134) (UniProt P30542); assay: NVS_GPCR_hAdoRA1: NovaScreen (NVS) G Protein-Coupled Receptor Assay for human Adenosine A1 Receptor (AdoRA1) (AID 2283254)
human Adenosine A1 Receptor (AdoRA1), ADORA1 (gene 134), sequence (P30542 whole entry, looked up): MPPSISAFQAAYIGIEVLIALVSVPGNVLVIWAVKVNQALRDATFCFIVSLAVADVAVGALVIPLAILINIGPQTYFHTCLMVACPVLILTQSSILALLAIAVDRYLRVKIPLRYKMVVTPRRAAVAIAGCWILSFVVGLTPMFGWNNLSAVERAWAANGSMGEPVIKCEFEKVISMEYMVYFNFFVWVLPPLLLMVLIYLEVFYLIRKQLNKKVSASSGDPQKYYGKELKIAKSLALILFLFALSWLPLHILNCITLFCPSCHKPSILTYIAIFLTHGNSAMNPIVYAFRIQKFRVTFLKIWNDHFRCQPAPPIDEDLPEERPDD
Outline: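 Hum. cortical membranes + radioligand, cmpd 1 h; filtration, scintillation count. Readout = decrease vs DMSO. Primary 25 uM dup; hits → conc. series.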

[4] = test system: bovine Histamine 1 Receptor (H1), gene 281231; assay: NVS_GPCR_bH1: NovaScreen (NVS) G Protein-Coupled Receptor Assay for bovine Histamine 1 Receptor (H1) (AID 2283246)
Outline: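 Hits from a 25 uM duplicate primary screen were retested in concentration series (top 50 uM); binding measured as scintillation-counted displacement of radioligand from bovine cerebellar membranes after 1 h, normalised to DMSO.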

[5] = molecular target: guinea pig Opioid, Kappa 1 Receptor (OpiateK), OPRK1 (gene 100135587) (UniProt P41144); assay: NVS_GPCR_gOpiateK: NovaScreen (NVS) G Protein-Coupled Receptor Assay for guinea pig Opioid, Kappa 1 Receptor (OpiateK) (AID 2283252);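 also: radioligand displacement from kappa opioid receptor in guinea pig cerebellar membranes; active means reduced radioligand binding relative to DMSO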
guinea pig Opioid, Kappa 1 Receptor (OpiateK), OPRK1 (gene 100135587), sequence (P41144 whole entry, looked up): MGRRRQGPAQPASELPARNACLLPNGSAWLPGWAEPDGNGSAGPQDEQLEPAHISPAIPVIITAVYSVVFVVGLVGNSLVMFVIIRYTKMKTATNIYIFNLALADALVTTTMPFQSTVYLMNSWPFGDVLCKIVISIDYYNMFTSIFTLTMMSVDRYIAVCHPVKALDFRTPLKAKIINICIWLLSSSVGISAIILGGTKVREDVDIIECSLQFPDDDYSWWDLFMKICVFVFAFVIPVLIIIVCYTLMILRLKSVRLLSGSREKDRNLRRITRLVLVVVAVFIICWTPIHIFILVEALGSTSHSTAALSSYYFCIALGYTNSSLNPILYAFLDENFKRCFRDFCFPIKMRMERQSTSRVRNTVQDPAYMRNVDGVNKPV
Outline: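 Radioligand competition binding using guinea pig cerebellum membrane fraction; 2 h exposure; filter radiodetection. Single concentration 25 uM (duplicate), follow-up concentration-response for actives.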

[6] = molecular target: bovine Dopamine Receptor (DR), Non-selective Binding, DRD1 (gene 281125) (UniProt Q95136); assay: NVS_GPCR_bDR_NonSelective: NovaScreen (NVS) G Protein-Coupled Receptor Assay for bovine Dopamine Receptor (DR), Non-selective Binding (AID 2283241)
Outline: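 Filter-based radioligand binding with bovine striatal membrane, incubated 1 h; DMSO as negative baseline. Initial duplicate single-point test at 25 uM preceded concentration series for actives.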

[7] = molecular target: human Serotonin, 5-Hydroxytryptamine Receptor 2A (5HT2A), HTR2A (gene 3356) (UniProt P28223); assay: NVS_GPCR_h5HT2A: NovaScreen (NVS) G Protein-Coupled Receptor Assay for human Serotonin, 5-Hydroxytryptamine Receptor 2A (5HT2A) (AID 2283249)
human Serotonin, 5-Hydroxytryptamine Receptor 2A (5HT2A), HTR2A (gene 3356), sequence (P28223 whole entry, looked up): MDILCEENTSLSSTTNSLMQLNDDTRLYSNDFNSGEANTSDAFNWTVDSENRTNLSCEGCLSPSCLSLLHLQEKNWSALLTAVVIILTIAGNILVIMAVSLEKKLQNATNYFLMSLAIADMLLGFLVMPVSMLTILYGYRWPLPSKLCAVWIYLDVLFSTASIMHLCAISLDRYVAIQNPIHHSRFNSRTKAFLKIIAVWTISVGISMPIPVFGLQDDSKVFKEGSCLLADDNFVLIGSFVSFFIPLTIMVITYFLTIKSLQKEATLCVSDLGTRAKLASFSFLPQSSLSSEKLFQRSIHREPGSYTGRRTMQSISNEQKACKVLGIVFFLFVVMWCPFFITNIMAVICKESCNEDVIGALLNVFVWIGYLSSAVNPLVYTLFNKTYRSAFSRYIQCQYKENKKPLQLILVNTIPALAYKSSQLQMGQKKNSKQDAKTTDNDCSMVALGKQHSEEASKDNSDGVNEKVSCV
Outline: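 Radioligand displacement on human cortex tissue extract, counted by filtration and scintillation 1.5 h post-dosing. Initial single-concentration screen at 25 uM in duplicate, concentration series in follow-up; DMSO as baseline.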

[8] = test system: guinea pig Muscarinic, Peripheral (Mperiperal) Receptor, Non-selective Binding, gene 100379235; assay: NVS_GPCR_gMPeripheral_NonSelective: NovaScreen (NVS) G Protein-Coupled Receptor Assay for guinea pig Muscarinic, Peripheral (Mperiperal) Receptor, Non-selective Binding (AID 2283250)
Outline: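 Screened in duplicate at 25 uM, hits retested in concentration series to 50 uM max, using bladder membrane radioligand displacement from guinea pig. Filtration and scintillation counting 1 h post-dose, fitted relative to DMSO.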

[9] = molecular target: human Serotonin, 5-Hydroxytryptamine Receptor 5A (5HT5A), HTR5A (gene 3361) (UniProt P47898); assay: NVS_GPCR_h5HT5A: NovaScreen (NVS) G Protein-Coupled Receptor Assay for human Serotonin, 5-Hydroxytryptamine Receptor 5A (5HT5A) (AID 2283251)
human Serotonin, 5-Hydroxytryptamine Receptor 5A (5HT5A), HTR5A (gene 3361), sequence (P47898 whole entry, looked up): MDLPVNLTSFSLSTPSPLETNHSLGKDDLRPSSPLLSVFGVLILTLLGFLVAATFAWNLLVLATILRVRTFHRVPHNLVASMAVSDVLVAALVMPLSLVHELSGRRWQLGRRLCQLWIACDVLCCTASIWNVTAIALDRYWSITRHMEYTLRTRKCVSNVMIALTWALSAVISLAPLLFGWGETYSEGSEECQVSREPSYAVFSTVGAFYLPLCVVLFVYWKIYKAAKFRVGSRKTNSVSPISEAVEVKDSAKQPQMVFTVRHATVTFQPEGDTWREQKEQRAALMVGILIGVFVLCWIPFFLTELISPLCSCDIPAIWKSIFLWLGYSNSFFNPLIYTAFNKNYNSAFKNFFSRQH
Outline: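 Membranes from HEK293 cells, radioligand binding read by filtration and scintillation after 1 h. Single-concentration duplicate testing at 25 uM, then concentration-response for actives; positive-direction fitting relative to DMSO.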

[10] = molecular target: human Serotonin, 5-Hydroxytryptamine Receptor 6 (5HT6), HTR6 (gene 3362) (UniProt P50406); assay: NVS_GPCR_h5HT6: NovaScreen (NVS) G Protein-Coupled Receptor Assay for human Serotonin, 5-Hydroxytryptamine Receptor 6 (5HT6) (AID 2283253)
human Serotonin, 5-Hydroxytryptamine Receptor 6 (5HT6), HTR6 (gene 3362), sequence (P50406 whole entry, looked up): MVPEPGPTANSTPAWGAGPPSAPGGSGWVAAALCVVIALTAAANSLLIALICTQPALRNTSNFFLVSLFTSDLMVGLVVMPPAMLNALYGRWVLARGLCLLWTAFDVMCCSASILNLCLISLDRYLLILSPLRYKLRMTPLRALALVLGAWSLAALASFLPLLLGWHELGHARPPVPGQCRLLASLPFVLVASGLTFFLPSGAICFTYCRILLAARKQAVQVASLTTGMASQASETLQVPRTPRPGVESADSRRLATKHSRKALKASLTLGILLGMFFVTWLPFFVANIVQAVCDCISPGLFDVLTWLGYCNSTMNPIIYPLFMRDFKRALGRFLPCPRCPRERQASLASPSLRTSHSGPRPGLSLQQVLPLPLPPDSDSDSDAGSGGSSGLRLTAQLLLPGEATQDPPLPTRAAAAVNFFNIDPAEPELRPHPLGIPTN
Outline: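 Filter scintillation counting of radioligand displacement from HEK293-expressed 5HT6, 1 hour post-dose, with loss of signal relative to DMSO. Single 25 uM duplicates first, with concentration series for confirmation.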

[11] = molecular target: human Serotonin, 5-Hydroxytryptamine Receptor 7 (5HT7), HTR7 (gene 3363) (UniProt P34969); assay: NVS_GPCR_h5HT7: NovaScreen (NVS) G Protein-Coupled Receptor Assay for human Serotonin, 5-Hydroxytryptamine Receptor 7 (5HT7) (AID 2283255);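 also: hits reduce specific radioligand binding relative to DMSO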
human Serotonin, 5-Hydroxytryptamine Receptor 7 (5HT7), HTR7 (gene 3363), sequence (P34969 whole entry, looked up): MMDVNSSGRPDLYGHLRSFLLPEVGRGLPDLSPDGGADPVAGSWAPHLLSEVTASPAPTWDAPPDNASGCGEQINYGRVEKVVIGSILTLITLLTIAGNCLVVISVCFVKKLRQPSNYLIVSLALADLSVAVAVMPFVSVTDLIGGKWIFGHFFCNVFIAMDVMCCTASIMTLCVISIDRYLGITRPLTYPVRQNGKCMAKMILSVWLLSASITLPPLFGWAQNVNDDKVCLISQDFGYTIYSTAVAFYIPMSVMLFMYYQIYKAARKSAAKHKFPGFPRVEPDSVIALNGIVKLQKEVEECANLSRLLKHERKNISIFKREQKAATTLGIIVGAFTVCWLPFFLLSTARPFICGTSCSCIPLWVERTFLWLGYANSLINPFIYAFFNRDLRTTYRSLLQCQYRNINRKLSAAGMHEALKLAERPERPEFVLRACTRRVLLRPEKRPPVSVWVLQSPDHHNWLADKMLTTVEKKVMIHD
Outline: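 Filter-bound radioactivity counted after 1 h, with loss of specific radioligand binding fitted against DMSO. Membrane protein came from CHO cells expressing human 5HT7. Chemicals were tested first at 25 uM in duplicate, then in concentration series if active.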

[12] = molecular target: human Vascular Endothelial Growth Factor Receptor 2 (VEGFR2), KDR (gene 3791) (UniProt P35968); assay: NVS_ENZ_hVEGFR2: NovaScreen (NVS) Enzymatic Assay for human Vascular Endothelial Growth Factor Receptor 2 (VEGFR2) (AID 2283230)
human Vascular Endothelial Growth Factor Receptor 2 (VEGFR2), KDR (gene 3791), sequence (P35968 whole entry, looked up): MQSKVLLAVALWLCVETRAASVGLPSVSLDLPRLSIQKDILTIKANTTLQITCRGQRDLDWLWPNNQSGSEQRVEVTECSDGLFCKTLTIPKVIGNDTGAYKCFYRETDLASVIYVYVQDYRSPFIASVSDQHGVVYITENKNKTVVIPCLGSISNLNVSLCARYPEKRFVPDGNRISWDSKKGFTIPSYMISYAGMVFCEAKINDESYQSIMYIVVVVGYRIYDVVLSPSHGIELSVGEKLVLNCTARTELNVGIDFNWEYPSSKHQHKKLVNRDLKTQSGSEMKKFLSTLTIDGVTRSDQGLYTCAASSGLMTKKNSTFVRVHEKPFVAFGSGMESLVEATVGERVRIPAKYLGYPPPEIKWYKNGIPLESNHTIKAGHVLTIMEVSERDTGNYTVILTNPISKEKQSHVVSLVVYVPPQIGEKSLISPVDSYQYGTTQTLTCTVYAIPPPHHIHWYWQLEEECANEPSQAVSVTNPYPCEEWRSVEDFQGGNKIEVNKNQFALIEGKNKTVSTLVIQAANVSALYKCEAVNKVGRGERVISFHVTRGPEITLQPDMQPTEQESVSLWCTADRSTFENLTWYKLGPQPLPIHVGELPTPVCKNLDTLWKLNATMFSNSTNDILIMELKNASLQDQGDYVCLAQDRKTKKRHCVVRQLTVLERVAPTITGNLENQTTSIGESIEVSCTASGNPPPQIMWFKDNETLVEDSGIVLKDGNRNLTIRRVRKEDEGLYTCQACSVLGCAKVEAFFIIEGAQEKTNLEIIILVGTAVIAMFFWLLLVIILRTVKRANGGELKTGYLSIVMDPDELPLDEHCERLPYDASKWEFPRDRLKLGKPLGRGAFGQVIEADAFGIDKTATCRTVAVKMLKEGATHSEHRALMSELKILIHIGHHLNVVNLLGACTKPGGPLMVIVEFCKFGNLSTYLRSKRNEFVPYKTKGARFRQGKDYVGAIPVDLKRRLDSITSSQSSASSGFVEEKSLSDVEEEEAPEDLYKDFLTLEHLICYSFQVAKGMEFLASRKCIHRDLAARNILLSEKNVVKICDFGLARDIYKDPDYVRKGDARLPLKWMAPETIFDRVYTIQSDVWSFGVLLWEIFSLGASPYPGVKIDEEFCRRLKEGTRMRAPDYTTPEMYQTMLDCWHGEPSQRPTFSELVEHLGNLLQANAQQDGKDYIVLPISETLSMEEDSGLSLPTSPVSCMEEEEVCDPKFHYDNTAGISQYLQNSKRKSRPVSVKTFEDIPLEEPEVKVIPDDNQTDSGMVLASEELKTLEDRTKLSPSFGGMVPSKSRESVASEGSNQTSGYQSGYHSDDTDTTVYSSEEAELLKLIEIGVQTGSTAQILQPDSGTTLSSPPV
Outline: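 Cell-free recombinant VEGFR2 kinase, fluorescent substrate with electrophoretic mobility-shift separation; read 1 h after dosing. Screened at 25 uM in duplicate, hits to concentration-response up to 50 uM; loss-of-signal versus DMSO.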

[13] = molecular target: rat Constitutive Nitric Oxide Synthase (CNOS), Nos1 (gene 24598) (UniProt P29476); assay: NVS_ENZ_rCNOS: NovaScreen (NVS) Enzymatic Assay for rat Constitutive Nitric Oxide Synthase (CNOS) (AID 2283236)
Outline: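 Single 25 uM duplicate screen, then concentration series to 50 uM for chemicals meeting threshold. Rat brain membrane-derived CNOS activity detected radiometrically by filtration and scintillation counting, 1 h after compound addition; DMSO as baseline.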

[14] = NVS_GPCR_bNPY_NonSelective: NovaScreen (NVS) G Protein-Coupled Receptor Assay for bovine Neuropeptide Y (NPY) Receptor, Non-selective Binding (AID 2283245)
Outline: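 Displacement of radioligand from bovine hippocampal membrane receptors, read by filtration and scintillation counting after 1 hour. Concentration-response to a top of 50 uM followed a 25 uM duplicate primary screen. Loss of signal versus DMSO.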

[15] = molecular target: human Adrenergic, Alpha 2A Receptor (Adra2A), ADRA2A (gene 150) (UniProt P08913); assay: NVS_GPCR_hAdra2A: NovaScreen (NVS) G Protein-Coupled Receptor Assay for human Adrenergic, Alpha 2A Receptor (Adra2A) (AID 2283257)
Outline: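 Displacement of a specific radioligand from HT29 membrane protein was counted by filter scintillation after 1 h. Compounds were screened in duplicate at 25 uM, and actives were retested in concentration series. Fitting was positive-direction against DMSO.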

[16] = molecular target: human Adrenergic, Beta 1 Receptor (Adrb1), ADRB1 (gene 153) (UniProt P08588); assay: NVS_GPCR_hAdrb1: NovaScreen (NVS) G Protein-Coupled Receptor Assay for human Adrenergic, Beta 1 Receptor (Adrb1) (AID 2283258)
Outline: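 Membranes/protein extracted from human neuroepithelioma cells, radioligand competition binding read by filtration and scintillation 2 h post-dose. Single 25 uM duplicate screen, then concentration-response follow-up; DMSO as negative control.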

[17] = molecular target: sheep Cyclooxygenase-1 (Cox1), PTGS1 (gene 443551) (UniProt P05979); assay: NVS_ENZ_oCOX1: NovaScreen (NVS) Enzymatic Assay for sheep Cyclooxygenase-1 (Cox1) (AID 2283239);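 also: actives reduce cyclooxygenase activity so potencies are for inhibitors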
sheep Cyclooxygenase-1 (Cox1), PTGS1 (gene 443551), sequence (P05979 whole entry, looked up): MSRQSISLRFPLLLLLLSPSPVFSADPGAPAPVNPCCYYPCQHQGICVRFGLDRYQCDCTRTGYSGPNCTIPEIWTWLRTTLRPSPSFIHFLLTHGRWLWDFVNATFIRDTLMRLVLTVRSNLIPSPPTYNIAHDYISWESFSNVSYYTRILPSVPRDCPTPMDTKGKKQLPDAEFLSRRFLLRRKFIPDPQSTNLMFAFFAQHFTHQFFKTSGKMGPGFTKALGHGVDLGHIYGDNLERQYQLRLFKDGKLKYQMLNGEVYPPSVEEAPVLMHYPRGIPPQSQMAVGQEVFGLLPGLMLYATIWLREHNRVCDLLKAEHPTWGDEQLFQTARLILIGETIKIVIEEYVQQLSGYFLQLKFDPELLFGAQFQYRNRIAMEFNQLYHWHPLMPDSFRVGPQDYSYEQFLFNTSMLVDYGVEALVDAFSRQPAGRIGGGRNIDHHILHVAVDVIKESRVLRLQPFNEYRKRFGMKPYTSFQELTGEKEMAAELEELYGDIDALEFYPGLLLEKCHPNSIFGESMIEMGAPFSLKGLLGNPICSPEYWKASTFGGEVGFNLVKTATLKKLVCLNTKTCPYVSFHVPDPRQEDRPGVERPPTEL
Outline: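 Absorbance read-out of cyclooxygenase activity in a cell-free preparation from sheep seminal vesicles, taken 0.66 hour after dosing. Initial testing was in duplicate at 25 uM, and confirmatory testing was run in concentration series.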

[18] = molecular target: guinea pig Leukotriene D4 Receptor (LTD4), CYSLTR1 (gene 100135514) (UniProt Q2NNR5); assay: NVS_GPCR_gLTD4: NovaScreen (NVS) G Protein-Coupled Receptor Assay for guinea pig Leukotriene D4 Receptor (LTD4) (AID 2283248)
guinea pig Leukotriene D4 Receptor (LTD4), CYSLTR1 (gene 100135514), sequence (Q2NNR5 whole entry, looked up): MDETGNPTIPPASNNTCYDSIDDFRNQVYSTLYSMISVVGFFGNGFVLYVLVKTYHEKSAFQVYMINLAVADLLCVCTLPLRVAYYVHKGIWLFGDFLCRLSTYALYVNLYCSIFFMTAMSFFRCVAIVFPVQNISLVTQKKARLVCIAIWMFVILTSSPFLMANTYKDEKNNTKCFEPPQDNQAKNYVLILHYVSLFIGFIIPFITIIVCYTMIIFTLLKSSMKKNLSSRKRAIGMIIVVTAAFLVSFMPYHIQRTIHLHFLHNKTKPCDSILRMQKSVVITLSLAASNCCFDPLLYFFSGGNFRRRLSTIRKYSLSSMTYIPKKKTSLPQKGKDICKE
Outline: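 Guinea pig lung membrane preparation; bound radioligand measured by filter scintillation after 1 h, loss of signal versus DMSO marking displacement. Compounds tested at 25 uM in duplicate, hits retested to max 50 uM.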

[19] = molecular target: Adenosine receptor A1 (Bos taurus) (UniProt P28190); assay: NVS_GPCR_bAdoR_NonSelective: NovaScreen (NVS) G Protein-Coupled Receptor Assay for bovine Adenosine Receptor (AdoR), Non-selective Binding (AID 2283244)
Outline: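 Cell-free binding with membranes from bovine striatum: radioligand displaced by test chemical, read after 1 h by filtration and scintillation. Single-point 25 uM duplicate primary, 50 uM top concentration in follow-up curves, DMSO baseline.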

[20] = molecular target: human Adenosine A2a Receptor (AdoRA2a), ADORA2A (gene 135) (UniProt P29274); assay: NVS_GPCR_hAdoRA2a: NovaScreen (NVS) G Protein-Coupled Receptor Assay for human Adenosine A2a Receptor (AdoRA2a) (AID 2283256)
Outline: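 HEK293-derived receptor preparation, radioligand displacement, 1.5 h, filtration + scintillation read. Loss of bound signal scored vs DMSO. Single-point 25 uM in duplicate first, then concentration-response for actives.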

Q: With `CCCOC(=O)c1ccc(O)cc1` as the compound, how does the AC50 [1] read?
A: 25 µM (active)

Q: What about the outcome [2] of the same compound?
A: inactive

Q: And the AC50 [3]?
A: 11.8 µM (active)

Q: For `C#C[C@]1(O)CC[C@H]2[C@@H]3CCC4=CC(=O)CC[C@@H]4[C@H]3CC[C@@]21C`, which outcome [4] is on record?
A: inactive

Q: And the outcome [5]?
A: inactive

Q: What does the source list for `CC(=O)NC1(c2cccc(F)c2)CCN(CC[C@@]2(c3ccc(Cl)c(Cl)c3)CN(c3ccccc3)C(=O)CO2)CC1`?
A: AC50 [6]: 11.3 µM (active); AC50 [7]: 1.9 µM (active); AC50 [8]: 20.8 µM (active); AC50 [9]: 28.3 µM (active); AC50 [5]: 20.8 µM (active); AC50 [10]: 5.94 µM (active); AC50 [11]: 20.8 µM (active)

Q: For `CCCOc1sc(C(=O)N2CCC(c3cc(CN)ccc3F)CC2)c(C)c1Br`, which outcome [12] is on record?
A: inactive

Q: And the outcome [13]?
A: inactive

Q: What about the AC50 [14] of the same compound?
A: 36.3 µM (active)

Q: And the AC50 [7]?
A: 14.3 µM (active)

Q: And the AC50 [8]?
A: 23.2 µM (active)

Q: And the AC50 [9]?
A: 15.1 µM (active)

Q: What about the outcome [5] of the same compound?
A: inactive

Q: What about the AC50 [10] of the same compound?
A: 8.41 µM (active)

Q: And the AC50 [3]?
A: 17.2 µM (active)

Q: And the AC50 [11]?
A: 5.09 µM (active)

Q: And the AC50 [15]?
A: 4.12 µM (active)

Q: What about the AC50 [16] of the same compound?
A: 15.2 µM (active)

Q: With `Oc1cccc(O)c1` as the compound, how does the AC50 [17] read?
A: 10.4 µM (active)

Q: And the outcome [11]?
A: inactive

Q: For `O=c1c(-c2ccc(O)cc2)coc2cc(O)ccc12`, which outcome [7] is on record?
A: inactive

Q: Which outcome [2] does the source give for `CC[C@H](C)[C@@H](C(=O)O)n1sc2ccccc2c1=O` here?
A: inactive

Q: And the outcome [18]?
A: inactive

Q: What about the AC50 [5] of the same compound?
A: 12.7 µM (active)

Q: With `CC(C)(C)c1cc(C(C)(C)C)c(O)c(C(C)(C)C)c1` as the compound, how does the outcome [7] read?
A: inactive

Q: Which outcome [12] does the source give for `CC(C)(C)c1ccc(O)c(C(C)(C)C)c1` here?
A: inactive

Q: And the outcome [19]?
A: inactive

Q: What about the outcome [20] of the same compound?
A: inactive

Q: What does the source list for `CN1CCN(c2ccccc2/C=C2\SCCN(c3ccc(Cl)c(Cl)c3)C2=O)CC1`?
A: outcome [13]: inactive; AC50 [7]: 1.9 µM (active); AC50 [9]: 0.302 µM (active); AC50 [5]: 3.39 µM (active); AC50 [10]: 1.45 µM (active); AC50 [11]: 0.0142 µM (active); AC50 [16]: 3.51 µM (active)

Q: Which results are given for `O=C(OCCOCCOC(=O)c1ccccc1)c1ccccc1`?
A: AC50 [3]: 5.62 µM (active); AC50 [11]: 8.96 µM (active)

Q: For `c1ccc2cc3c(ccc4ccccc43)cc2c1`, which AC50 [6] is on record?
A: 32.8 µM (active)

Q: What about the outcome [4] of the same compound?
A: inactive

Q: With `O=C(O)Cc1cc(I)c(Oc2cc(I)c(O)c(I)c2)c(I)c1` as the compound, how does the outcome [12] read?
A: inactive

Q: What about the outcome [19] of the same compound?
A: inactive

Q: What about the outcome [9] of the same compound?
A: inactive

Q: And the outcome [3]?
A: inactive

Q: What about the AC50 [11] of the same compound?
A: 5.26 µM (active)

Q: With `CCCCCCCC(=O)O` as the compound, how does the outcome [18] read?
A: inactive

Q: And the outcome [8]?
A: inactive

Q: And the outcome [5]?
A: inactive

Q: And the outcome [3]?
A: inactive

Q: With `Cc1oc(-c2ccccc2)nc1CCOc1ccc(C[C@H](Nc2ccccc2C(=O)c2ccccc2)C(=O)O)cc1` as the compound, how does the AC50 [17] read?
A: 26.5 µM (active)

Q: And the outcome [14]?
A: inactive

Q: What about the outcome [2] of the same compound?
A: inactive

Q: What about the outcome [18] of the same compound?
A: inactive

Q: And the AC50 [9]?
A: 9.5 µM (active)

Q: And the AC50 [3]?
A: 25 µM (active)

Q: What about the outcome [11] of the same compound?
A: inactive
